In the library only some 21% were active in any assay of this set; here they are far more common.
SARS PLP yeast: inhibitors of SARS-CoV papain-like protease in yeast; S. cerevisiae expressing SARS-CoV PLpro, growth rescue; Potency, µM (doses to about 32.9 µM), for inactives: at the top dose activity, positive = growth rescue, most hits filed as activators; 0.19% of 330,000 active; also: potency is read from the fitted curve at half-maximal effect; 0% is about no effect; nearly all actives have a fitted effect of over 55% in size
Shiga inhibitor: Shiga toxin inhibition | AID 2315 | inhibition, % at 38.7 µM | 9.2% of 290,000 active | Vero cells, Shiga toxin protein synthesis inhibition reporter; in the data active = inhibition mostly above about 28%, no sharp cut-off; inactive = mostly below about 43%; also: 0% is about no effect
NS1 function inh: blocks influenza NS1 protein function | Potency, µM (doses to about 46.1 µM), inactives show top-dose activity, positive = more growth | 0.4% of 270,000 active | AID 2326; also: potency is read from the fitted curve at half-maximal effect; actives are rising curves; nearly all actives have a fitted effect of over 50% in size
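A cell-based growth assay was used: compounds that relieve NS1-induced slow growth of budding yeast raise OD600. Assay medium was yeast nitrogen base with ammonium sulphate and -URA supplement, pH 6.0, with 2% galactose.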
Pf growth 48h: inhibits P. falciparum growth in the first generation, 48 h; P. falciparum luciferase growth in erythrocytes, 48 h; Potency, µM (series often up to 28.7 µM), for the others: at the top dose activity change, negative = inhibition, actives largely listed as inhibitors; 5.9% of 310,000 active; active = well fitted inhibition curve with a large enough effect; inconclusive = small, poorly fitted or top-dose-only effect, or another doubt; inactive = no such curve, though single readings can be large or run the other way; also: potency is read from the fitted curve at half-maximal effect; % is scaled to controls: 0 for no effect and ±100 for the full control effect
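Erythrocytes infected with P. falciparum carrying an integrated firefly luciferase reporter (2% hematocrit, 0.1% parasitemia final) were exposed to compounds in RPMI 1640 with 0.5% Albumax at 37 C, 5% CO2. Growth inhibition was scored as reduced luminescence.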
Pf growth 96h: P. falciparum growth inhibition at 96 hour, primary screen for plastid delayed-death inhibitors | P. falciparum luciferase reporter growth, 96 h | Potency, µM (top dose mostly 28.7 µM), inactives show at the highest dose activity change, negative = inhibition, hits mostly inhibitors | 6.9% of 320,000 active; active = well fitted inhibition curve with a large enough effect; inconclusive = small, poorly fitted or top-dose-only effect, or another doubt; inactive = no such curve, though single readings can be large or run the other way; also: potency is read from the fitted curve at half-maximal effect; % is scaled to controls: 0 for no effect and ±100 for the full control effect
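Parasite growth measured via integrated firefly luciferase reporter in P. falciparum. Infected erythrocytes at 2% hematocrit, 0.05% parasitemia final were treated 96 hours at 37 C under 5% CO2, and luminescence was read.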
Cycloheximide cs: counter-screen hit for Shiga toxin inhibitors, cycloheximide; cell reporter, cycloheximide protein synthesis inhibition counterscreen; max response, %; 12% of 300,000 active; AID 2314; in the data active = max response mostly above about 13%, no sharp cut-off; inactive = mostly below about 14%; also: read at 38.3 µM for the half of the compounds with a filed dose; 0% is about no effect
Starred values were filed as active, the others as inactive; i = inactive; ? = inconclusive; . = no result shown; + = active, no number; ! = not active in a repeat; [ ] = remark or other dose. Unless noted, calls follow the shape of the full dose curve.

SMILES | SARS PLP yeast | Shiga inhibitor | NS1 function inh | Pf growth 48h | Pf growth 96h | Cycloheximide cs
O=C(NNC(=O)c1cccs1)c1csc(N2CCOCC2)n1 | 2% | . | . | 20% | 47% | .
CC(C)(C)c1cc(O)ccc1O | . | . | -6% | 6µM* | 11µM* | .
C=CCn1c(C)cc(C(=O)COC(=O)c2ccc3c(c2)NC(=O)CS3)c1C | 20% | 39* | 13% | 29% | -8% | 18*
N#Cc1ccc(OCC(=O)N/N=C(\CCC(=O)O)c2cccs2)cc1 | 0% | -6 | . | 3% | -16% | 1
Cc1ccc(SCc2nc(N)nc(Nc3ccccc3C)n2)c(C)c1 | -10% | 47* | -49% | 2% | ? | 17
Cc1ccc(S(=O)(=O)Cn2nnnc2C(CC(C)C)N2CCN(c3ccccc3)CC2)cc1 (stereo not given) | -13% | -2 | 1% | 7.4µM* | 33% | -2
COCCN(Cc1cc2cc(C)cc(C)c2nc1Cl)C(=O)Nc1ccccc1 | -14% | -13 | 3% | ? | 0% | 16*
O=C(N/N=C/c1ccc2c(c1)OCO2)c1ccc(Cl)cc1Cl | -8% | 18 | -26% | -1% | 29% | 15*
CN(c1ccc(O)cc1)c1nc(-c2cccs2)cs1 | 0% | -6 | 0% | -12% | 3% | -4
O=C(c1ccccc1[N+](=O)[O-])N(CCc1ccccc1)Cc1ccccc1 | -1% | -8 | -1% | -7% | ? | 5
COc1ccccc1C(=O)Nc1ccccc1SC(=O)c1ccccc1OC | -2% | 72* | 3% | -26%[0.00184 µM] | 0% | 26*
COc1ccc(N2CCN(C(=O)c3ccc(Br)o3)CC2)cc1 | -7% | -4 | -27% | 0% | 14% | -3
Cn1cccc1C(=O)OCC(=O)Nc1ccc2c(c1)OCCO2 | -20% | . | . | . | . | .
CC(=O)c1ccc(OCc2ccccc2)c(C)c1O | -9% | 32 | -42% | 71% | 57% | 29*
CC(C)CC(=O)Nc1ccc2oc(-c3cccnc3)nc2c1 | -5% | 37 | -15% | 10% | . | 26*
CC(C)C[C@H](NC(=O)C1OC1C(=O)O)C(=O)NCCCCN=C(N)N (stereo not given in full) | . | . | -6% | . | . | .
CC(C)C[C@@H](CSc1ccccc1)N1CCN(CC(C)C)CCC1=O | -3% | 47* | -17% | ? | ? | 35*
Cc1ccc(SCC(=O)Nc2ccc(S(N)(=O)=O)cc2)cc1 | 1% | 30 | . | 23% | 25% | 9
CCC(=O)c1ccc(O)cc1 | -3% | -7 | -12% | 5% | 15µM*! | 0
Cc1ccc(NC(=O)c2ccc3c(c2)nnn3C)cc1 | -17% | 35* | 18% | 107% | 93% | 13
O=C(CSc1nnc(-c2ccco2)n1Cc1ccccc1)c1ccc(F)cc1 | 16% | 60* | ? | ? | 72% | 36*
COc1ccccc1CNS(=O)(=O)c1cc(-c2cc(C)no2)ccc1C(C)C | . | -6 | -31% | ? | -12% | 11
CCCCOc1ccc(C(=O)Nc2ccc3c(c2)OCO3)cc1 | 0% | 24 | . | 44% | 26% | 18*
CCc1ccc(N2C(=O)C(Cl)=C(Nc3ccc(C(=O)N4CCCC4)cc3)C2=O)cc1 | 8% | . | . | 4% | 7% | .
Cc1cccc(NC(=S)N2CCN(c3ccc(F)cc3)CC2)c1 | 0% | 6 | -2% | 0% | -10% | -6
SMILES | SARS PLP yeast | Shiga inhibitor | NS1 function inh | Pf growth 48h | Pf growth 96h | Cycloheximide cs
N#C/C(=C\c1cccc(O)c1)c1nc2ccccc2o1 | -3% | 85* | -53% | 52% | 141% | 59*
COc1ccc(OCc2cc(C(=O)N3CCOCC3)no2)c(Cl)c1 | -2% | 91* | -8% | 195% | 54% | 43*
COc1ccc(Nc2ccnc3ccccc23)cc1 | 2% | -4 | -6% | 12µM* | ? | 18*
CCCCCC(O)c1ccc([C@H]2CCC(=O)[C@@H]2CCCCCCC(=O)O)cc1 (stereo not given in full) | . | 18 | . | . | . | -7
O=S(=O)(Nc1cc(O)cc2cccnc12)c1ccc(Br)s1 | . | -5 | . | . | . | -8
C=CCOc1c(CNc2nccs2)cccc1OCC | -11% | 14 | -5% | -18% | . | 0
Cc1ccc(C2CC(=O)Oc3ccc(C(C)(C)C)cc32)cc1 (stereo not given) | . | i | . | . | . | 6
Cc1cc2cc(CN(CCN3CCOCC3)C(=O)Nc3ccccc3F)c(=O)[nH]c2cc1C | 3% | -9 | -5% | 9.3µM* | . | -2
NNC(=O)c1ccccc1OCc1ccccc1 | 0% | 38* | 7% | 15% | ? | 17*
COc1ccc(Cl)c2sc(N(CCN(C)C)C(=O)c3ccc4c(c3)OCCO4)nc12 | -3% | . | . | -22% | ? | .
Cc1ccc(OCCN2CCCC2)cc1 | -6% | 32 | -11% | -15% | -3% | -1
Cc1ccc(Nc2nc(N)nc(CSc3nccn3C)n2)c(C)c1 | 6% | 42* | -2% | 89% | . | 18*
CCSC1=C(C#N)C(c2cccc(O)c2)CC(=O)N1 (stereo not given) | -4% | -8 | 4% | . | -28% | 0
N[C@@H](CO)c1nnc([C@H](Cc2ccc(O)cc2)NC(=O)C2CCNCC2)o1 | 0% | -4 | 5% | 61% | 63% | 1
COc1ccc(N2CCN(C(c3cccs3)C(C)NS(C)(=O)=O)CC2)cc1 (stereo not given) | -1% | -13 | . | 10% | 109% | 9
O=C(c1ccco1)N1N=C(c2ccco2)CC1c1ccc(Cl)cc1Cl (stereo not given) | -2% | . | . | 8.3µM* | 4.1µM* | .
Cc1ccn(-c2ccc([N+](=O)[O-])cc2)n1 | -6% | 42* | 1% | 29% | ? | 12*
CCc1ccc(NC(=O)C(=O)NCC2CCCO2)cc1 (stereo not given) | -2% | 101* | . | 423% | -10% | 46*
CC(C)Cn1c(-c2ccco2)nc2c(c(=O)c3ccccc3n2C)c1=O | -10% | 10 | -14% | 1.3µM* | 1.2µM* | 6
CCC(C(=O)c1ccccc1)N(C(=O)c1ccccc1Cl)N1C(=O)C2C3C=CC(C3)C2C1=O (stereo not given) | -2% | -17 | -3% | ? | 10µM* | 1
Cn1c(N=Nc2ccccc2)nc2ccccc21 | -60% | 14 | -47% | 0.74µM* | 0.26µM* | 40
C/C(CC(=O)Nc1ccc(F)cc1)=N\NC(=O)c1ccccn1 | -1% | 24 | . | 217% | -9% | 18
